# Experimental data taken from the supplement of paper PMC8728848.
# Many of the other results were omitted from the sample, so the strongest signals are more common in it than they were.
# Key:
# Test in all cases: glycan array binding signal (z-score within array); higher = stronger binding
# Conditions in all cases: glycan notation: IUPAC condensed, linker removed
# [1] = biological target: Fuc(a1-2)Gal(b1-3)GalNAc(a1-3)[Fuc(a1-2)]Gal(b1-4)Glc
# Summary of the method: (§1)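 The binding signal is a Z-score computed within each array. Data were drawn from 3228 arrays in the Consortium for Functional Glycomics database, restricted to those with a known protein sequence. Scores were averaged over arrays of the same protein sequence at different concentrations or buffers, and over linkers, and negative values can be taken as non-binding.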
# [2] = biological target: Fuc(a1-2)Gal(b1-3)GalNAc(a1-3)[Fuc(a1-2)]Gal(b1-4)GlcNAc
# Summary of the method: as §1
# [3] = biological target: Fuc(a1-2)Gal(b1-3)GalNAc(b1-4)[Neu5Ac(a2-3)]Gal(b1-4)Glc
# Summary of the method: as §1
# [4] = biological target: Fuc(a1-2)Gal(b1-3)GlcNAc(b1-3)[Fuc(a1-2)Gal(b1-3)GlcNAc(b1-6)]GalNAc
# Summary of the method: as §1
# [5] = biological target: Fuc(a1-2)Gal(b1-4)GlcNAc(b1-2)[Fuc(a1-2)Gal(b1-4)GlcNAc(b1-4)]Man(a1-3)[Fuc(a1-2)Gal(b1-4)GlcNAc(b1-2)Man(a1-6)]Man(b1-4)GlcNAc(b1-4)GlcNAc
# Summary of the method: as §1
# [6] = biological target: Fuc(a1-2)Gal(b1-4)GlcNAc(b1-3)Gal(b1-4)GlcNAc(b1-2)Man(a1-3)[Fuc(a1-2)Gal(b1-4)GlcNAc(b1-3)Gal(b1-4)GlcNAc(b1-2)Man(a1-6)]Man(b1-4)GlcNAc(b1-4)GlcNAc
# Summary of the method: as §1
# [7] = biological target: Fuc(a1-2)Gal(b1-4)GlcNAc6S
# Summary of the method: as §1
# [8] = biological target: Fuc(a1-2)Gal(b1-4)[Fuc(a1-3)]GlcNAc(b1-2)[Fuc(a1-2)Gal(b1-4)[Fuc(a1-3)]GlcNAc(b1-4)]Man(a1-3)[Fuc(a1-2)Gal(b1-4)[Fuc(a1-3)]GlcNAc(b1-2)Man(a1-6)]Man(b1-4)GlcNAc(b1-4)GlcNAc
# Summary of the method: as §1
# [9] = biological target: Fuc(a1-2)[Gal(a1-3)]Gal(b1-3)GalNAc
# Summary of the method: as §1
# [10] = biological target: Fuc(a1-2)[Gal(a1-3)]Gal(b1-4)[Fuc(a1-3)]GlcNAc
# Summary of the method: as §1
# [11] = biological target: Fuc(a1-3)[Gal(b1-4)]GlcNAc(b1-3)Gal(b1-3)[Fuc(a1-4)]GlcNAc
# Summary of the method: as §1
# Gal(a1-3)Gal(b1-3)GlcNAc = biological target: Gal(a1-3)Gal(b1-3)GlcNAc
# Summary of the method: as §1
# Gal(a1-3)GalNAc = biological target: Gal(a1-3)GalNAc
# Summary of the method: as §1
# [12] = biological target: Gal(b1-3)GalNAc(a1-3)[Fuc(a1-2)]Gal(b1-4)Glc
# Summary of the method: as §1
# [13] = biological target: Gal(b1-3)GalNAc(a1-3)[Fuc(a1-2)]Gal(b1-4)GlcNAc
# Summary of the method: as §1
# [14] = biological target: Gal(b1-3)GlcNAc(b1-3)Gal(b1-4)[Fuc(a1-3)]GlcNAc
# Summary of the method: as §1
# [15] = biological target: Gal(b1-3)GlcNAc(b1-6)GalNAc
# Summary of the method: as §1
# Gal(b1-4)Glc6S = biological target: Gal(b1-4)Glc6S
# Summary of the method: as §1
# [16] = biological target: Gal(b1-4)GlcNAc(b1-2)Man(a1-6)[GlcNAc(b1-2)Man(a1-3)]Man(b1-4)GlcNAc(b1-4)GlcNAc
# Summary of the method: as §1
# [17] = biological target: Gal(b1-4)GlcNAc(b1-2)[Gal(b1-4)GlcNAc(b1-4)]Man(a1-3)[GlcNAc(b1-4)][Gal(b1-4)GlcNAc(b1-2)Man(a1-6)]Man(b1-4)GlcNAc(b1-4)GlcNAc
# Summary of the method: as §1
# [18] = biological target: Gal(b1-4)GlcNAc(b1-3)Gal(b1-4)GlcNAc(b1-2)Man(a1-3)[Gal(b1-4)GlcNAc(b1-3)Gal(b1-4)GlcNAc(b1-2)Man(a1-6)]Man(b1-4)GlcNAc(b1-4)GlcNAc
# Summary of the method: as §1
# [19] = biological target: Gal(b1-4)GlcNAc(b1-3)Gal(b1-4)GlcNAc(b1-3)[Gal(b1-4)GlcNAc(b1-3)Gal(b1-4)GlcNAc(b1-6)]GalNAc
# Summary of the method: as §1
# Gal(b1-4)GlcNAc6P = biological target: Gal(b1-4)GlcNAc6P
# Summary of the method: as §1
# Gal3S(b1-3)GalNAc = biological target: Gal3S(b1-3)GalNAc
# Summary of the method: as §1
# Gal3S4S(b1-4)GlcNAc = biological target: Gal3S4S(b1-4)GlcNAc
# Summary of the method: as §1
# GalNAc(a1-3)Gal = biological target: GalNAc(a1-3)Gal
# Summary of the method: as §1
# GalNAc(b1-3)GalNAc = biological target: GalNAc(b1-3)GalNAc
# Summary of the method: as §1
# [20] = biological target: GlcNAc(b1-2)Man(a1-3)[GlcNAc(b1-2)Man(a1-6)]Man(b1-4)GlcNAc(b1-4)GlcNAc
# Summary of the method: as §1
# [21] = biological target: GlcNAc(b1-2)Man(a1-3)[GlcNAc(b1-4)][GlcNAc(b1-2)Man(a1-6)]Man(b1-4)GlcNAc(b1-4)GlcNAc
# Summary of the method: as §1
# [22] = biological target: GlcNAc(b1-2)[GlcNAc(b1-4)]Man(a1-3)[GlcNAc(b1-4)][GlcNAc(b1-2)[GlcNAc(b1-6)]Man(a1-6)]Man(b1-4)GlcNAc(b1-4)[Fuc(a1-6)]GlcNAc
# Summary of the method: as §1
# [23] = biological target: GlcNAc(b1-3)Gal(b1-4)GlcNAc(b1-3)Gal(b1-4)GlcNAc(b1-2)Man(a1-3)[GlcNAc(b1-3)Gal(b1-4)GlcNAc(b1-3)Gal(b1-4)GlcNAc(b1-2)Man(a1-6)]Man(b1-4)GlcNAc(b1-4)[Fuc(a1-6)]GlcNAc
# Summary of the method: as §1
# [24] = biological target: GlcNAc(b1-3)Gal(b1-4)GlcNAc(b1-6)[GlcNAc(b1-3)Gal(b1-3)]GalNAc
# Summary of the method: as §1
# [25] = biological target: GlcNAc(b1-4)GlcNAc(b1-4)GlcNAc
# Summary of the method: as §1
# Kdn(a2-3)Gal(b1-3)GalNAc = biological target: Kdn(a2-3)Gal(b1-3)GalNAc
# Summary of the method: as §1
# Kdn(a2-6)Gal(b1-4)GlcNAc = biological target: Kdn(a2-6)Gal(b1-4)GlcNAc
# Summary of the method: as §1
# [26] = biological target: Man(a1-2)Man(a1-3)[Man(a1-2)Man(a1-6)]Man(a1-6)[Man(a1-2)Man(a1-2)Man(a1-3)]Man(b1-4)GlcNAc(b1-4)GlcNAc
# Summary of the method: as §1
# [27] = biological target: Man(a1-3)[Man(a1-6)]Man(a1-6)[Man(a1-2)Man(a1-3)]Man(b1-4)GlcNAc(b1-4)GlcNAc
# Summary of the method: as §1
# [28] = biological target: Neu5Ac(a2-3)Gal(b1-4)GlcNAc(b1-3)Gal(b1-4)GlcNAc(b1-2)Man(a1-3)[Neu5Ac(a2-3)Gal(b1-4)GlcNAc(b1-3)Gal(b1-4)GlcNAc(b1-2)Man(a1-6)]Man(b1-4)GlcNAc(b1-4)GlcNAc
# Summary of the method: as §1
# [29] = biological target: Neu5Ac(a2-3)Gal(b1-4)GlcNAc(b1-3)Gal(b1-4)GlcNAc(b1-3)Gal(b1-4)GlcNAc(b1-2)Man(a1-3)[Neu5Ac(a2-3)Gal(b1-4)GlcNAc(b1-3)Gal(b1-4)GlcNAc(b1-3)Gal(b1-4)GlcNAc(b1-2)Man(a1-6)]GalNAc
# Summary of the method: as §1
# [30] = biological target: Neu5Ac(a2-3)Gal(b1-4)GlcNAc(b1-3)Gal(b1-4)GlcNAc(b1-3)[Neu5Ac(a2-3)Gal(b1-4)GlcNAc(b1-3)Gal(b1-4)GlcNAc(b1-6)]GalNAc
# Summary of the method: as §1
# [31] = biological target: Neu5Ac(a2-3)GalNAc(b1-4)GlcNAc
# Summary of the method: as §1
# [32] = biological target: Neu5Ac(a2-3)[GalNAc(b1-4)]Gal(b1-4)Glc
# Summary of the method: as §1
# [33] = biological target: Neu5Ac(a2-3)[GalNAc(b1-4)]Gal(b1-4)GlcNAc(b1-3)GalNAc
# Summary of the method: as §1
# [34] = biological target: Neu5Ac(a2-6)Gal(b1-4)GlcNAc(b1-3)Gal(b1-4)GlcNAc(b1-3)GalNAc
# Summary of the method: as §1
# [35] = biological target: Neu5Ac(a2-6)Gal(b1-4)GlcNAc(b1-3)Gal(b1-4)GlcNAc(b1-3)[Neu5Ac(a2-6)Gal(b1-4)GlcNAc(b1-3)Gal(b1-4)GlcNAc(b1-6)]GalNAc
# Summary of the method: as §1
# [36] = biological target: Neu5Ac(a2-6)Gal(b1-4)GlcNAc(b1-6)[Gal(b1-3)GlcNAc(b1-3)]Gal(b1-4)Glc
# Summary of the method: as §1
# [37] = biological target: Neu5Ac(a2-6)GlcNAc(b1-4)GlcNAc
# Summary of the method: as §1
# [38] = biological target: Neu5Ac(a2-8)Neu5Ac(a2-3)Gal(b1-4)Glc
# Summary of the method: as §1
# [39] = biological target: Neu5Ac(a2-8)Neu5Ac(a2-8)Neu5Ac
# Summary of the method: as §1
# Neu5Ac(b1-6)GalNAc = biological target: Neu5Ac(b1-6)GalNAc
# Summary of the method: as §1
binder,measurement,setting,value
"ABA (Agaricus bisporus), Q00022 (protein) MTYTISIRVYQTTPKGFFRPVERTNWKYANGGTWDEVRGEYVLTMGGSGTSGSLRFVSSDTDESFVATFGVHNYKRWCDIVTNLTNEQTALVINQEYYGVPIRDQARENQLTSYNVANAKGRRFAIEYTVTEGDNLKANLIIG",glycan array binding signal (z-score),[1],-0.201
same,glycan array binding signal (z-score),[2],0.475
same,glycan array binding signal (z-score),[3],-0.192
same,glycan array binding signal (z-score),[4],-0.172
same,glycan array binding signal (z-score),[5],-0.048
same,glycan array binding signal (z-score),[6],-0.157
same,glycan array binding signal (z-score),[7],-0.289
same,glycan array binding signal (z-score),[8],0.231
same,glycan array binding signal (z-score),[9],-0.239
same,glycan array binding signal (z-score),[10],-0.155
same,glycan array binding signal (z-score),[11],-0.058
same,glycan array binding signal (z-score),Gal(a1-3)Gal(b1-3)GlcNAc,-0.192
same,glycan array binding signal (z-score),Gal(a1-3)GalNAc,-0.118
same,glycan array binding signal (z-score),[12],3.56
same,glycan array binding signal (z-score),[13],3.27
same,glycan array binding signal (z-score),[14],-0.245
same,glycan array binding signal (z-score),[15],-0.25
same,glycan array binding signal (z-score),Gal(b1-4)Glc6S,-0.203
same,glycan array binding signal (z-score),[16],2.81
same,glycan array binding signal (z-score),[17],-0.25
same,glycan array binding signal (z-score),[18],2.52
same,glycan array binding signal (z-score),[19],1.8
same,glycan array binding signal (z-score),Gal(b1-4)GlcNAc6P,-0.104
same,glycan array binding signal (z-score),Gal3S(b1-3)GalNAc,2.46
same,glycan array binding signal (z-score),Gal3S4S(b1-4)GlcNAc,-0.254
same,glycan array binding signal (z-score),GalNAc(a1-3)Gal,-0.234
same,glycan array binding signal (z-score),GalNAc(b1-3)GalNAc,0.071
same,glycan array binding signal (z-score),[20],5.72
same,glycan array binding signal (z-score),[21],2.54
same,glycan array binding signal (z-score),[22],-0.287
same,glycan array binding signal (z-score),[23],1.39
same,glycan array binding signal (z-score),[24],2.74
same,glycan array binding signal (z-score),[25],-0.093
same,glycan array binding signal (z-score),Kdn(a2-3)Gal(b1-3)GalNAc,0.099
same,glycan array binding signal (z-score),Kdn(a2-6)Gal(b1-4)GlcNAc,-0.239
same,glycan array binding signal (z-score),[26],0.46
same,glycan array binding signal (z-score),[27],2.82
same,glycan array binding signal (z-score),[28],2.72
same,glycan array binding signal (z-score),[29],2.8
same,glycan array binding signal (z-score),[30],0
same,glycan array binding signal (z-score),[31],-0.276
same,glycan array binding signal (z-score),[32],-0.249
same,glycan array binding signal (z-score),[33],1.31
same,glycan array binding signal (z-score),[34],-0.201
same,glycan array binding signal (z-score),[35],2.26
same,glycan array binding signal (z-score),[36],-0.255
same,glycan array binding signal (z-score),[37],-0.229
same,glycan array binding signal (z-score),[38],-0.267
same,glycan array binding signal (z-score),[39],-0.247
same,glycan array binding signal (z-score),Neu5Ac(b1-6)GalNAc,-0.191
